Data as given in PubChem BioAssay (NCATS).
Values joined by “and” are separate entries in the source; they are usually repeats but may differ in a detail not shown here. Equal values may be shown once. Records with an inconclusive call do not appear. Active and inactive are the calls of the source. Unless noted, the call rests on the fitted dose curve; in most records, active means well fitted curve in the direction sought with a large enough effect; inconclusive means small, poorly fitted or top-dose-only effect, or another doubt; inactive means no such curve, though single readings can be large; an effect the other way counts as inactive or inconclusive.

Assays:
[1] = qHTS profiling of the MIPE4 collection as inhibitors of Plasmodium falciparum (DD2) proliferation (AID 743345; call rule not given here); conditions: P. falciparum Dd2 in erythrocytes, SYBR Green DNA, 72 h; at 28.5 µM (top of the series) unless noted
Summary of the method: (§1)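 Parasite DNA was quantified by SYBR Green I fluorescence (ex 485, em 535 nm) after overnight lysis in saponin/Triton buffer at room temperature. Cultures at 0.3% parasitemia and 2.5% hematocrit were first exposed to compound for 72 h at 37 C; signals were normalised to artemisinin (0.29 uM) and vehicle wells.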

[2] = qHTS profiling of the MIPE4 collection as inhibitors of Plasmodium falciparum (DD2) proliferation (Rep 2) (AID 743346; call rule not given here); conditions: P. falciparum Dd2 in erythrocytes, SYBR Green DNA, 72 h; at 28.5 µM (top of the series) unless noted
Summary of the method: as §1

[3] = qHTS profiling of the MIPE4 collection as inhibitors of Plasmodium falciparum (HB3) proliferation (AID 743347; call rule not given here;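 further: plate controls were DMSO vehicle wells for no effect and artemisinin wells for full effect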); conditions: P. falciparum HB3 in erythrocytes, SYBR Green DNA, 72 h; at 28.5 µM (top of the series) unless noted
Summary of the method: as §1

[4] = High-throughput drug toxicity screening in the BPDCN cell line Gen2.2 (AID 1224824; call rule not given here;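 further: cells exposed to compounds for 48 h before reading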); conditions: Gen2.2 BPDCN cells; at 45.8 µM (top of the series) unless noted
Summary of the method: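 CellTiter-Glo luminescence after 48 h compound exposure of Gen2.2 cells; percent activity set with DMSO as 100% and bortezomib (9.2 uM final) as 0%. Cells seeded at 500 per well, RPMI + 10% FBS, 37 °C.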

[5] = High-throughput drug toxicity screening in the BPDCN cell line Cal-1 (AID 1224825; call rule not given here); conditions: Cal-1 BPDCN cell viability, qHTS; at 45.8 µM (top of the series) unless noted
Summary of the method: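 CellTiter-Glo luminescence after 48 h compound exposure; percent activity scaled with DMSO as 100% and bortezomib (9.2 uM final) as 0%. Cal-1 cells seeded at 500/well in RPMI, 10% FBS, no phenol red.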

[6] = qHTS assay for measurement of the activity of small molecule inhibitors on Zika virus induced Caspase-3 activity in human iPSC derived neural progenitor cells (hNPCs) (AID 1224857); conditions: hNPCs ZIKV-induced caspase-3/7, Caspase-Glo luminescence, 6 h; series mostly up to 45.7 µM; further: % of control where 0% means no effect; nearly all actives have a fitted effect of over 65% in size
Summary of the method: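 Caspase-3/7 induction by a 6-hour ZIKV infection was quantified with a luminescent Caspase-Glo 3/7 reagent incubated 30 minutes at room temperature. Compounds were preincubated with hNPCs for 1 hour; inhibition was calculated against uninfected and infected control wells.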

[7] = qHTS assay for measurement of the activity of small molecule inhibitors on Zika virus induced Caspase-3 activity in human astrocytoma cells (AID 1224859); conditions: SNB-19 ZIKV-induced caspase-3/7, luminescence, 6 h; series mostly up to 45.7 µM;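 further: plate controls were ZIKV-infected untreated cells for no effect and uninfected cells for full effect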
Summary of the method: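 In SNB-19 cells plated at 250 cells/well and grown 16-20 h, compounds were applied 1 h before ZIKV (2 FFU/cell). Six hours later caspase-3/7 luminescence was recorded.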

[8] = qHTS Screen of the MIPE 4.0 Collection Against Ewings Sarcoma (RDES) (AID 1259252); conditions: RD-ES Ewing sarcoma viability, CellTiter-Glo, 48 h; series mostly up to 45.8 µM; further: nearly all actives have a fitted effect of over 35% in size; further: potency means the concentration at half of the fitted maximal effect
Summary of the method: (§2)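 Dose series incubated 48 h with cells in RPMI plus 5% FBS, glutamine and penicillin/streptomycin; cell viability then quantified via CellTiter-Glo.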

[9] = qHTS Screen of the MIPE 4.0 Collection Against Ewings Sarcoma (TC71) (AID 1259253); conditions: TC71 Ewing sarcoma viability, CellTiter-Glo, 48 h; series mostly up to 45.8 µM; further: nearly all actives have a fitted effect of over 40% in size; further: potency means the concentration at half of the fitted maximal effect
Summary of the method: as §2

[10] = qHTS Screen of the MIPE 4.0 Collection Against Ewings Sarcoma (EW8) (AID 1259255); conditions: EW8 Ewing sarcoma viability, CellTiter-Glo, 48 h; series mostly up to 45.8 µM; further: nearly all actives have a fitted effect of over 35% in size; further: potency means the concentration at half of the fitted maximal effect;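 on viability: 100% = DMSO-treated cells and 0% = medium-only wells without cells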
Summary of the method: as §2

[11] = qHTS Screen of the MIPE 4.0 Collection Against Ewings Sarcoma (TC32) (AID 1259256); conditions: TC32 Ewing sarcoma viability, CellTiter-Glo, 48 h; series mostly up to 45.8 µM; further: nearly all actives have a fitted effect of over 45% in size; further: potency means the concentration at half of the fitted maximal effect
Summary of the method: as §2

[12] = qHTS assay to identify small molecule inhibitors of chordoma cells - UCH-1 (AID 1259355); conditions: UCH-1 chordoma viability, CellTiter-Glo, 48 h, combination, with auranofin plus four topoisomerase inhibitors; series mostly up to 46.1 µM; further: nearly all actives have a fitted effect of over 55% in size; further: potency means the concentration at half of the fitted maximal effect
Summary of the method: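 Screening used approved and investigational drugs in 15-point titration against 800 seeded cells per well. A fixed combination of auranofin with camptothecin, doxorubicin, rubitecan and topotecan followed compound addition, and growth was scored by CellTiter-Glo after 48hr.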

[13] = qHTS assay to identify small molecule inhibitors of chordoma cells - UCH-2 (AID 1259356); conditions: UCH-2 chordoma viability, CellTiter-Glo ATP luminescence, 48 h; series mostly up to 46.1 µM; further: on the % scale 0 is the no-effect control and ±100 the full control effect
[14] = qHTS profiling of the MIPE4 collection as inhibitors of Plasmodium falciparum (3D7) proliferation (AID 743344; call rule not given here;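 further: scaled between DMSO vehicle wells and 0.29 µM artemisinin as full inhibition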); conditions: P. falciparum 3D7 in erythrocytes, SYBR Green DNA fluorescence, 72 h; at 28.5 µM (top of the series) unless noted
Summary of the method: as §1

[15] = qHTS profiling for inhibitors of Plasmodium falciparum (3D7) proliferation (AID 743322);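 further: infected erythrocytes exposed to compound for 72 h before lysis; 100% = DMSO vehicle wells and 0% = 0.29 µM artemisinin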; conditions: P. falciparum 3D7 proliferation; at 28.7 µM (top of the series)
Summary of the method: as §1

[16] = qHTS profiling for inhibitors of Plasmodium falciparum (DD2) proliferation (AID 743323; call rule not given here); conditions: lower = more inhibition; at 28.7 µM (top of the series)
Summary of the method: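 P. falciparum Dd2-infected erythrocytes (0.3% parasitemia, 2.5% hematocrit) exposed 72 h at 37 C, 5% CO2. Lysis with SYBR Green, overnight at room temperature, fluorescence 485/535 nm; normalized to 0.29 uM artemisinin and DMSO.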

[17] = qHTS profiling for inhibitors of Plasmodium falciparum (HB3) proliferation (AID 743324); conditions: Plasmodium falciparum HB3 blood-stage proliferation; at 28.7 µM (top of the series);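 further: 100% = DMSO vehicle wells and 0% = artemisinin-treated control wells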
Summary of the method: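 SYBR Green fluorescence (485 ex/535 em) of lysed cultures, incubated overnight at room temperature in the dark, quantifies parasite DNA. Infected erythrocytes at 0.3% parasitemia and 2.5% hematocrit were exposed 72 h; values normalized to DMSO and 0.29 uM artemisinin controls.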

[18] = Identifying Small Molecule Inhibitors of Pancreatic Cancer Stem Cells (A2780, Spheroid) (AID 1259357); conditions: Potency: A2780 spheroid viability; series mostly up to 46.1 µM; further: potency means the concentration at half of the fitted maximal effect;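 further: spheroids pre-formed over 14 days in stem cell medium on hydrogel; compound exposure lasted 48 h before the ATP luminescence read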
Summary of the method: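 Adherent (2D) versus sphere (3D) formats; spheres generated 14 d in SCM beforehand. Compound transferred by pin tool after 4 h, 48 h incubation, CellTiter-Glo endpoint.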

[19] = Identifying Small Molecule Inhibitors of Pancreatic Cancer Stem Cells (SN12C, Adherent) (AID 1259358); conditions: viability/growth inhibition; series mostly up to 46.1 µM;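 further: cell survival measured after 48 h of compound exposure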; further: potency means the concentration at half of the fitted maximal effect
Summary of the method: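 Endpoint: ATP-based luminescence, 48 h drug exposure. Bortezomib at 9.2 uM final as full-kill control; DMSO vehicle as negative control; activity normalized between vehicle and cell-free wells.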

Row | Compound | parasite growth remaining, % of DMSO control (lower = more inhibition) [1] | parasite growth, % of control (lower = inhibition) [2] | growth, % of control [3] | cell viability, % of control (lower = more cytotoxic) [4] | viability (% of control) [5] | Potency [6] | Potency [7] | Potency [8] | Potency [9] | Potency [10] | Potency [11] | Potency [12] | Potency [13] | parasite growth, % of DMSO control [14] | remaining parasite growth % (stronger effect = lower value) [15] | activity, percent of control [16] | remaining proliferation (% of control), lower = more inhibition [17] | Potency [18] | Potency [19]
1 | CCOC(=O)c1ccc(C#Cc2ccc3c(c2)C(C)(C)CCS3)nc1 | 83.8% | 29.1% | 50.6% | 379% | 47% | inactive | inactive | inactive | inactive | inactive | inactive | inactive | inactive |  |  |  |  |  | 
2 | Nc1ccc(S(=O)(=O)Nc2ccccn2)cc1 | 89.4% | 84.7% | 54.6% | 123% | 112% | inactive | inactive | inactive | inactive | inactive | inactive |  | inactive | 89.8% |  |  |  |  | 
3 | C[C@]12C=CC(=O)C=C1CC[C@@H]1[C@@H]2C(=O)C[C@@]2(C)[C@H]1CC[C@]2(O)C(=O)CO |  | 82.6% [at 9.64 µM] |  | 158% [at 23.2 µM] | 86.4% [at 23.2 µM] | inactive | inactive | inactive | inactive | inactive | inactive | inactive | inactive |  |  |  |  |  | 
4 | N=C(N)c1ccc(OCCCCCOc2ccc(C(=N)N)cc2)cc1 | 6.09% | 15.7% | 3.03% | 272% | 39.6% | inactive | inactive | 18.7 µM (active) | 8.33 µM (active) | 14.8 µM (active) |  | inactive | inactive | 5.02% |  |  |  |  | 
5 | CNC(=O)c1cc(Oc2ccc(NC(=O)Nc3ccc(Cl)c(C(F)(F)F)c3)cc2)ccn1 | 14% | 33% |  | 2.89% | 9.69% | inactive | inactive | 1.18 µM (active) | 2.35 µM (active) | 18.7 µM (active) |  |  |  | 15.4% | 31.5% and 9.84% | 29.9% and 20% | 3.29% and 1.23% | 20.9 µM (active) | 20.9 µM (active)
6 | CCN(CC)CCn1c(=O)c(Cc2ccc(OC)cc2)nc2ccccc21 |  | 28.1% | 149% | 115% | 94.1% | inactive | inactive | inactive | inactive | inactive | inactive |  |  |  | 41.3% | 89.9% |  |  | inactive
7 | CC(C(=O)O)c1ccc2c(c1)CC(=O)c1ccccc1S2 (stereo unspecified) | 92.6% | 187% | 97.8% | 113% | 19.4% | inactive | inactive | inactive | inactive | inactive | inactive |  |  | 69.8% |  |  |  |  | 
8 | Nc1nc(=S)c2[nH]cnc2[nH]1 |  | 51.3% | 216% | 51.9% | 7.77% | inactive | inactive | 0.935 µM (active) | 0.935 µM (active) |  | 0.526 µM (active) |  |  | 93.4% |  |  |  |  | 
9 | CCCOc1ccc(C(=O)OCCN(CC)CC)cc1N |  | 111% | 63.6% | 177% | 105% | inactive | inactive | inactive | inactive | inactive | inactive |  |  | 100% |  |  |  |  | 
10 | O=C(O)C1CCCN(CCC=C(c2ccccc2)c2ccccc2)C1 (stereo unspecified) |  | 72.1% | 101% | 145% | 127% | inactive | inactive | 11.8 µM (active) | 9.35 µM (active) | 13.2 µM (active) | 9.35 µM (active) |  |  |  |  |  |  |  | 
11 | CC(C)OC(=O)OCOP(=O)(CO[C@H](C)Cn1cnc2c(N)ncnc21)OCOC(=O)OC(C)C |  |  |  | 162% | 42.8% | inactive | inactive | inactive |  | 23.5 µM (active) |  |  |  |  |  |  |  |  | 
12 | COc1cc2c(Nc3ccc(Br)cc3F)ncnc2cc1OCC1CCN(C)CC1 | 7.29% | 12.4% | 3.4% | 3.75% | 5.58% | inactive | inactive | 16.6 µM (active) | 5.9 µM (active) | 5.26 µM (active) |  | 5.01 µM (active) |  |  | -1.51% | 3.65% |  | inactive | 
